Screening data deposited in PubChem by National Center for Advancing Translational Sciences (NCATS).
Giardia kill: Small Molecules that selectively kill Giardia lamblia: qHTS; Giardia lamblia trophozoite viability; activity change, % at 7.66 µM, hits read low; hit rate 0.15% among 340,000; in the data active = activity change below about -80%; inconclusive = between about -30% and that limit;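 note: parasites exposed to compound for two days anaerobically before the ATP read; % is set by controls: 0 for no effect and ±100 for the full control effect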
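Luminescent ATP signal served as the viability read-out, measured 15-30 min after adding ATP detection reagent to trophozoites that had been incubated with compounds for 48 hrs at 37 deg C anaerobically at 100 cells/well.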
RXFP1 antag: qHTS Assay for Antagonists of the Relaxin Receptor RXFP1; Relaxin receptor 1 (Homo sapiens), Q9HBX9; HEK293-RXFP1, relaxin-stimulated cAMP HTRF, 30 min; active compounds read low; activity change, negative = inhibition, % at 57.5 µM; hit rate 0.59% among 350,000; AID 1259400, 2018;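 active = activity change of -60% or lower, but not beyond a set lower limit; inconclusive = change between -60% and -40%, or beyond the set limit; inactive = change above -40%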; note: % is set by controls: 0 for no effect and ±100 for the full control effect
Target sequence (Q9HBX9 whole entry, looked up): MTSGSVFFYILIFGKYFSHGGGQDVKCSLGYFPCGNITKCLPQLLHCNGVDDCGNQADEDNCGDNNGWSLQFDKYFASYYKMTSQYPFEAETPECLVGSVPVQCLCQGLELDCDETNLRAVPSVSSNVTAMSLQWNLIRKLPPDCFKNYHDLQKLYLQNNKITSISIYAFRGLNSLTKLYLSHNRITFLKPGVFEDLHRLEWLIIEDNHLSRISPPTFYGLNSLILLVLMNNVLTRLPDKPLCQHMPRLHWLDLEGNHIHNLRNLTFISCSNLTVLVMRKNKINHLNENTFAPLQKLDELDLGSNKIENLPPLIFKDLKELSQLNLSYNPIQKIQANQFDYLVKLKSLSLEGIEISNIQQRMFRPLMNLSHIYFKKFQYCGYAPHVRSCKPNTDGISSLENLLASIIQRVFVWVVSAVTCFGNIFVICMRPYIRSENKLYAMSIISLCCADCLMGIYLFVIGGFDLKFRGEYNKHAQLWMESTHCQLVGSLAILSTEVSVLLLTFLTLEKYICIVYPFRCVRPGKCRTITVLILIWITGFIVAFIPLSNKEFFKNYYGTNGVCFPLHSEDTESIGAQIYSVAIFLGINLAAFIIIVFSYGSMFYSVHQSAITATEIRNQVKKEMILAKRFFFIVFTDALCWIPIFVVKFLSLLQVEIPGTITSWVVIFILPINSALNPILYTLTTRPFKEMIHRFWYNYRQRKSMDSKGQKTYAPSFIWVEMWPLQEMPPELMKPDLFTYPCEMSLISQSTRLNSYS
gsp ag: qHTS for Agonist of gsp, the Etiologic Mutation Responsible for Fibrous Dysplasia/McCune-Albright Syndrome: qHTS; gsp mutant cells, cAMP HTRF, 30 min; Potency, µM (highest dose often 76.9 µM), for the others: at the top dose activation (cAMP increase), actives largely listed as activators; hit rate 0.13% among 340,000; AID 624287, 2012; active = well fitted activation curve with a large enough effect; inconclusive = small, poorly fitted or top-dose-only effect, or another doubt; inactive = no such curve, though single readings can be large or run the other way; cell line not stated here;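 note: phosphodiesterase inhibitor Ro 20-1724 added with compounds to block cAMP breakdown; potency is the fitted concentration of half-maximal effect; nearly all actives have a fitted effect of over 60% in size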
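Cells in DMEM/10% FBS with G418 were pretreated with compounds in DMSO plus […] (300 uM stock) for 30 min at 37C. cAMP was measured by HTRF (cAMP-d2 plus anti-cAMP antibody-K) after 30 min at room temperature.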
FBPA coupling cs: qHTS Assay for Inhibitors of Fructose-1,6-bisphosphate Aldolase from Giardia Lamblia: Coupling assay counterscreen; AID 2472, 2010; hit rate 0.67% among 290,000; coupling enzyme system counterscreen, AmpLite Red fluorescence; activity change, negative = inhibition, % at 58.2 µM, hits read low; in the data active = activity change below about -30%; note: % is set by controls: 0 for no effect and ±100 for the full control effect
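First, compound is pin-transferred into glyceraldehyde-3-phosphate coupling-enzyme reagent at 57.5 uM final and held 10 min at RT. Next, substrate, coupling system and AmpLite Red are added. After 20 min RT, fluorescence (525/598 nm) is read.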
RXFP1 ag: qHTS Assay for Agonists of the Relaxin Receptor RXFP1 | HEK293T-RXFP1 cAMP TR-FRET, 30 min; response scale: percent of porcine relaxin response, buffer zero | Potency, µM (doses to about 57.5 µM), inactives show top-dose activation, hits mostly activators | hit rate 0.3% among 370,000; active = well fitted activation curve with a large enough effect; inconclusive = small, poorly fitted or top-dose-only effect; note: potency is the fitted concentration of half-maximal effect; % is set by controls: 0 for no effect and ±100 for the full control effect; nearly all actives have a fitted effect of over 60% in size
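HEK293T cells stably expressing RXFP1 were pretreated with the PDE4 inhibitor Ro 20174, exposed to compounds for 30 min at 37C, lysed, and cAMP was read by TR-FRET. Data normalized to buffer (basal) and 29 nM porcine relaxin (100%).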
gsp antag: qHTS for Antagonists of gsp, the Etiologic Mutation Responsible for Fibrous Dysplasia/McCune-Albright Syndrome: qHTS | gsp-mutant cells, cAMP HTRF, 30 min | Potency, µM (doses to about 76.9 µM), for inactives: at the highest dose activity change, negative = inhibition, hits mostly inhibitors | hit rate 0.4% among 340,000 | AID 624288, 2012; calls by dose curve; cell line not stated here;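 note: intracellular cAMP measured with PDE inhibitor Ro 20-1724 present during compound exposure; potency is the fitted concentration of half-maximal effect; % is set by controls: 0 for no effect and ±100 for the full control effect; nearly all actives have a fitted effect of over 65% in size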
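HTRF cAMP measurement after 30 min RT detection following 30 min, 37C compound treatment alongside […] (added as 300 uM solution) in G418-selected cells seeded at 2000/well and grown 16–24 h.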
The depositor's hits bear a star; ? = inconclusive; / = not tested or not shown; [ ] = remark or other dose. Rows were chosen to be rich in hits. Some 1.6% of all compounds tested hit in one or more screens of this group.

SMILES	Giardia kill	RXFP1 antag	gsp ag	FBPA coupling cs	RXFP1 ag	gsp antag
O=C(COc1ccc(Cl)cc1)Nc1ncc([N+](=O)[O-])s1	-86*	-33	3%[15.4 µM]	-2	0%	35µM*
CCC(C)(C(=O)NC1CCCCC1)N(Cc1cccs1)C(=O)c1ccccn1 (stereo not given)	2	-9	0%[15.4 µM]	5	4%	5%
O=C(COC(=O)c1n[nH]c2ccccc12)Nc1ccc(Cl)cc1[N+](=O)[O-]	-13	-75*	-27%	0	2%	-21%
CCc1nnc(NC(=O)CSc2nc(-c3ccccc3)nc3ccccc23)s1	-21	-1	7.9µM*	7	7%	19%
CC(C)(C)OC(=O)NCCCC[C@@H](C(=O)NCCCCCCCCCCC(=O)N1CCN(C(=O)OC(C)(C)C)CC1)n1cc(CCO)nn1	-25	/	/	/	0%	?
CC(C)c1ccc(S(=O)(=O)/N=C2\C=C(NS(=O)(=O)c3ccccc3)C(=O)c3ccccc32)cc1	-6	1	13%	-32*	1%	?
CCOC(=O)c1ccc(NC(=O)c2ccc3c(c2)C(=O)N(CC2CCCO2)C3=O)cc1 (stereo not given)	5	-33	-19%	/	0%	32µM*
CCOC(=O)N1CCN(C(=O)c2ccc(Cn3c(=S)[nH]c4cc(OCC)c(OCC)cc4c3=O)cc2)CC1	6	-32	8%[15.4 µM]	0	5%	?
CCCCCCCCCCCCCC[C@@H](O)[C@@H](O)[C@H](CO)NC(C)=O	/	/	/	-1	/	/
CC1CCN(C(=O)C(C)OC(=O)c2ccc(S(C)(=O)=O)c([N+](=O)[O-])c2)CC1 (stereo not given)	5	/	/	/	/	/
Cc1ccc(NC(=O)c2ccc(F)c(S(=O)(=O)N3CCOCC3)c2)cc1F	-1	-13	-46%	1	0%	35µM*
Cn1c(=O)c2c(nc(SCCN3CCOCC3)n2C)n(C)c1=O	22	4	8.9µM*	1	?	3%
Cc1cc(NC(=O)c2cc(-c3ccccn3)nc3ccc(Br)cc23)no1	11	2	?	/	-2%	-11%
NS(=O)(=O)c1ccc(CCNC(=O)C2CCCCC2)cc1	23	4	?	1	-4%	-2%
Cc1cc(C)c(C(=O)N2CCCC(N3CCN(c4ccc(F)cc4)CC3)C2)o1 (stereo not given)	6	-12	-2%[15.4 µM]	1	2%	-3%
O=C(CSC1=NCCS1)Nc1ccc(F)cc1	-13	14	1%	0	0%	8.9µM*
Cc1cc(-c2nnc(CCC(=O)NC(C)(C)C34CC5CC(CC(C5)C3)C4)o2)no1	-7	-4	9%[15.4 µM]	/	/	3%
O=C(NCc1ccc2c(c1)OCO2)O[C@@H]1C(=O)c2cc(Br)ccc2O[C@H]1c1ccc2c(c1)OCO2	/	/	/	-3	/	/
CCCCNc1c(-c2ccc(OC)c(SC(C)CC)c2)nc2cc(C)ccn12 (stereo not given)	7	/	?	/	/	40µM*
O=C(CSc1ccc(-c2ccco2)nn1)N1CCCC1	3	15	?	1	1%	6%
O=C1CSc2ccc(C(=O)O)cc2N1	2	-77*	28%	-3	0%	-1%
O=C(Nc1ccc(N2CCN(C(=O)c3ccccc3)CC2)c(Cl)c1)c1ccc(Br)o1	5	-12	-48%	-5	0%	?
CCN(CC)CCn1c(=N)n(CC(O)COc2cccc(C)c2)c2ccccc21 (stereo not given)	-15	?	0%[15.4 µM]	1	1%	12%
CC1=[N+](C)c2c(ccc3cccnc23)C1(C)C	15	-4	5%[15.4 µM]	-58*	7%	/
CCc1ccc(NC(=O)Nc2ccc3c(c2)N(C)C(=O)CS3)cc1	7	/	17%	1	-1%	35µM*
COc1ccc(CN(C)C(=O)c2ccc(NS(=O)(=O)c3ccc(F)cc3)cc2)c(OC)c1OC	-1	0	9%[15.4 µM]	/	1%	-23%
COC(=O)CCCC1=CC2=CC(=O)C(C)(OC(=O)c3cccs3)C(=O)C2=CN1C(CO)CO (stereo not given)	/	/	/	-11	/	/
